# Source: PubChem BioAssay AID1159580 (chemical genetic matrix, 2015)
# Several values for one entry are separate records, joined by “and”; a condition that tells them apart may be missing. Equal values may be shown once. Among all 5,500 compounds or so, about 2,000 (36%) were called active. Another 18% or so got no clear call; they are omitted. Some of the results follow. Values without a mark were called inactive. No stated cut-off is given here; in the data, active means normalized growth mostly below about 0.91 (no sharp cut-off); inconclusive means no clear call, values can overlap the other calls; inactive means mostly above about 0.92.
# Test: chemical genetic growth profiling, strain panel (AID 1159580);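 further: tested at 20 µM; growth read once vehicle control cultures reached saturation at 30 °C; 1 = growth at the plate median or of vehicle wells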
# Conditions: S. cerevisiae deletion strains, growth OD
# [1] = locus YAR019C, strain CDC15, stronger effect = lower value
# [2] = locus YBL105C, strain PKC1, stronger effect = lower value
# [3] = locus YBR135W, strain CKS1, stronger effect = lower value
# [4] = locus YBR136W, strain MEC1, stronger effect = lower value
# [5] = locus YBR160W, strain CDC28, stronger effect = lower value
# [6] = locus YDL017W, strain CDC7, stronger effect = lower value
# [7] = locus YDL028C, strain MPS1, stronger effect = lower value
# [8] = locus YDL101C, strain DUN1, stronger effect = lower value
# [9] = locus YDL108W, strain KIN28, stronger effect = lower value
# [10] = locus YDL132W, strain cdc53, stronger effect = lower value
# [11] = locus YDL214C, strain PRR2, stronger effect = lower value
# [12] = locus YDR052C, strain DBF4, stronger effect = lower value
# [13] = locus YDR054C, strain cdc34, stronger effect = lower value
# [14] = locus YDR226W, strain ADK1, stronger effect = lower value
# [15] = locus YDR477W, strain SNF1, stronger effect = lower value
# [16] = locus YER123W, strain YCK3, stronger effect = lower value
# [17] = locus YER133W, strain GLC7, stronger effect = lower value
# [18] = locus YFL009W, strain cdc4, stronger effect = lower value
# [19] = locus YFL029C, strain CAK1, stronger effect = lower value
# [20] = locus YFR003C, strain YPI1, stronger effect = lower value
# [21] = locus YFR019W, strain FAB1, stronger effect = lower value
# [22] = locus YFR028C, strain CDC14, stronger effect = lower value
# [23] = locus YGR040W, strain KSS1, stronger effect = lower value
# [24] = locus YGR052W, strain FMP48, stronger effect = lower value
# [25] = locus YGR092W, strain DBF2, stronger effect = lower value
# [26] = locus YHR030C, strain SLT2, stronger effect = lower value
# [27] = locus YHR079C, strain IRE1, stronger effect = lower value
# [28] = locus YHR082C, strain KSP1, stronger effect = lower value
# [29] = locus YHR205W, strain SCH9, stronger effect = lower value
# [30] = locus YIL147C, strain SLN1, stronger effect = lower value
# [31] = locus YJL095W, strain BCK1, stronger effect = lower value
# [32] = locus YJL128C, strain PBS2, stronger effect = lower value
# [33] = locus YJL157C, strain FAR1, stronger effect = lower value
# [34] = locus YJR016C, strain ILV3, stronger effect = lower value
# [35] = locus YJR066W, strain TOR1 (second series), stronger effect = lower value
# [36] = locus YJR066W, strain TOR1, stronger effect = lower value
# [37] = locus YKL048C, strain ELM1, stronger effect = lower value
# [38] = locus YKL067W, strain YNK1, stronger effect = lower value
# [39] = locus YKL101W, strain HSL1, stronger effect = lower value
# [40] = locus YKL193C, strain SDS22, stronger effect = lower value
# [41] = locus YKL203C, strain TOR2, stronger effect = lower value
# [42] = locus YLR113W, strain HOG1, stronger effect = lower value
# [43] = locus YLR133W, strain CKI1, stronger effect = lower value
# [44] = locus YLR403W, strain SFP1, stronger effect = lower value
# [45] = locus YML070W, strain DAK1, stronger effect = lower value
# [46] = locus YMR001C, strain CDC5, stronger effect = lower value
# [47] = locus YMR205C, strain PFK2 (second series), stronger effect = lower value
# [48] = locus YMR277W, strain FCP1, stronger effect = lower value
# [49] = locus YNL006W, strain LST8, stronger effect = lower value
# [50] = locus YNL020C, strain ARK1, stronger effect = lower value
# [51] = locus YNL161W, strain CBK1, stronger effect = lower value
# [52] = locus YNL183C, strain NPR1, stronger effect = lower value
# [53] = locus YNL207W, strain RIO2, stronger effect = lower value
# [54] = locus YNL222W, strain SSU72, stronger effect = lower value
# [55] = locus YNL307C, strain MCK1 (second series), stronger effect = lower value
# [56] = locus YOL078W, strain AVO1, stronger effect = lower value
# [57] = locus YOL136C, strain PFK27, stronger effect = lower value
# [58] = locus YOR061W, strain CKA2, stronger effect = lower value
# [59] = locus YOR119C, strain RIO1, stronger effect = lower value
# [60] = locus YOR231W, strain MKK1, stronger effect = lower value
# [61] = locus YOR329C, strain SCD5, stronger effect = lower value
# [62] = locus YPL031C, strain PHO85, stronger effect = lower value
# [63] = locus YPL153C, strain RAD53, stronger effect = lower value
# [64] = locus YPL204W, strain HRR25, stronger effect = lower value
# [65] = locus YPL209C, strain IPL1, stronger effect = lower value
# [66] = locus YPL256C, strain CLN2, stronger effect = lower value
# [67] = locus YPR025C, strain CCL1, stronger effect = lower value
# [68] = locus YPR106W, strain ISR1, stronger effect = lower value
# [69] = locus YPR111W, strain DBF20, stronger effect = lower value
# [70] = strain NNK1, stronger effect = lower value
# [71] = strain TSCII, stronger effect = lower value
# [72] = locus YGR078C, strain PAC10, stronger effect = lower value
# [73] = locus YGR229C, strain SMI1, stronger effect = lower value
# [74] = locus YJR075W, strain HOC1, stronger effect = lower value
# [75] = locus YMR263W, strain SAP30, stronger effect = lower value
# [76] = locus YMR307W, strain GAS1, stronger effect = lower value
# [77] = locus YNL153C, strain GIM3, stronger effect = lower value
# [78] = locus YNL322C, strain KRE1, stronger effect = lower value
# [79] = locus YPL055C, strain LGE1, stronger effect = lower value
structure (smiles),measurement,setting,value
O=C(NCc1ccc(F)c(Cl)c1)Nc1csc([N+](=O)[O-])c1,normalized growth,[1],0.984
same,normalized growth,[2],0.979
same,normalized growth,[3],0.987
same,normalized growth,[4],0.965
same,normalized growth,[5],0.981
same,normalized growth,[6],0.981
same,normalized growth,[7],0.98
same,normalized growth,[8],0.984
same,normalized growth,[9],0.975
same,normalized growth,[10],0.989
same,normalized growth,[11],0.975
same,normalized growth,[12],0.985
same,normalized growth,[13],0.989
same,normalized growth,[14],0.986
same,normalized growth,[15],0.977
same,normalized growth,[16],0.917
same,normalized growth,[17],0.965
same,normalized growth,[18],0.989
same,normalized growth,[19],0.967
same,normalized growth,[20],0.984
same,normalized growth,[21],0.951
same,normalized growth,[22],0.977
same,normalized growth,[23],0.976
same,normalized growth,[24],1.02
same,normalized growth,[25],0.96
same,normalized growth,[26],0.906
same,normalized growth,[27],0.958
same,normalized growth,[28],0.99
same,normalized growth,[29],0.932
same,normalized growth,[30],0.983
same,normalized growth,[31],0.963
same,normalized growth,[32],0.957
same,normalized growth,[33],0.987
same,normalized growth,[34],0.99
same,normalized growth,[35],0.952
same,normalized growth,[36],0.987
same,normalized growth,[37],0.98
same,normalized growth,[38],0.973
same,normalized growth,[39],0.947
same,normalized growth,[40],0.987
same,normalized growth,[41],1.03
same,normalized growth,[42],0.922
same,normalized growth,[43],0.962
same,normalized growth,[44],0.948
same,normalized growth,[45],0.938
same,normalized growth,[46],0.99
same,normalized growth,[47],0.962
same,normalized growth,[48],0.991
same,normalized growth,[49],0.993
same,normalized growth,[50],0.972
same,normalized growth,[51],0.983
same,normalized growth,[52],0.957
same,normalized growth,[53],0.981
same,normalized growth,[54],0.988
same,normalized growth,[55],0.973
same,normalized growth,[56],0.983
same,normalized growth,[57],0.942
same,normalized growth,[58],0.966
same,normalized growth,[59],1.01
same,normalized growth,[60],0.939
same,normalized growth,[61],0.981
same,normalized growth,[62],0.983
same,normalized growth,[63],0.969
same,normalized growth,[64],0.981
same,normalized growth,[65],0.981
same,normalized growth,[66],0.916
same,normalized growth,[67],0.989
same,normalized growth,[68],0.978
same,normalized growth,[69],0.977
same,normalized growth,[70],0.99
same,normalized growth,[71],0.981
O=C(Nc1ccc(Cl)cc1)c1csc([N+](=O)[O-])c1,normalized growth,[1],0.92
same,normalized growth,[2],0.93
same,normalized growth,[3],0.931
same,normalized growth,[4],0.927
same,normalized growth,[5],0.933
same,normalized growth,[6],0.938
same,normalized growth,[7],0.922
same,normalized growth,[8],0.943
same,normalized growth,[9],0.929
same,normalized growth,[10],0.908
same,normalized growth,[11],0.874
same,normalized growth,[12],0.936
same,normalized growth,[13],0.901
same,normalized growth,[14],0.923
same,normalized growth,[15],0.803
same,normalized growth,[16],0.795
same,normalized growth,[17],0.764
same,normalized growth,[18],0.913
same,normalized growth,[19],0.919
same,normalized growth,[20],0.924
same,normalized growth,[21],0.918
same,normalized growth,[22],0.915
same,normalized growth,[23],0.797
same,normalized growth,[24],0.826
same,normalized growth,[25],0.545
same,normalized growth,[26],0.583 (active)
same,normalized growth,[27],0.764
same,normalized growth,[28],0.891
same,normalized growth,[29],0.786
same,normalized growth,[30],0.923
same,normalized growth,[31],0.697
same,normalized growth,[32],0.935
same,normalized growth,[33],0.827
same,normalized growth,[34],0.926
same,normalized growth,[35],0.752
same,normalized growth,[36],0.759
same,normalized growth,[37],0.874
same,normalized growth,[38],0.894
same,normalized growth,[39],0.894
same,normalized growth,[40],0.92
same,normalized growth,[41],0.857
same,normalized growth,[42],0.596 (active)
same,normalized growth,[43],0.873
same,normalized growth,[44],0.79
same,normalized growth,[45],0.832
same,normalized growth,[46],0.92
same,normalized growth,[47],0.862
same,normalized growth,[48],0.914
same,normalized growth,[49],0.921
same,normalized growth,[50],0.863
same,normalized growth,[51],0.933
same,normalized growth,[52],0.829
same,normalized growth,[53],0.908
same,normalized growth,[54],0.919
same,normalized growth,[55],0.818
same,normalized growth,[56],0.923
same,normalized growth,[57],0.861
same,normalized growth,[58],0.882
same,normalized growth,[59],0.86
same,normalized growth,[60],0.825
same,normalized growth,[61],0.924
same,normalized growth,[62],0.773
same,normalized growth,[63],0.795
same,normalized growth,[64],0.757
same,normalized growth,[65],0.926
same,normalized growth,[66],0.712 (active)
same,normalized growth,[67],0.929
same,normalized growth,[68],0.94
same,normalized growth,[69],0.925
same,normalized growth,[70],0.944
same,normalized growth,[71],0.928
CC(=O)c1csc([N+](=O)[O-])c1,normalized growth,"locus YAL013W, strain DEP1, stronger effect = lower value",1.01
same,normalized growth,"locus YBR229C, strain ROT2, stronger effect = lower value",1.02
same,normalized growth,[8],0.951
same,normalized growth,"locus YDL134C, strain PPH21, stronger effect = lower value",1
same,normalized growth,"locus YDR150W, strain NUM1, stronger effect = lower value",0.921
same,normalized growth,"locus YEL061C, strain CIN8, stronger effect = lower value",1.02
same,normalized growth,[72],0.975
same,normalized growth,[73],1.01
same,normalized growth,[26],1.08
same,normalized growth,"locus YHR087W, strain rtc3, stronger effect = lower value",1.02
same,normalized growth,"locus YJL187C, strain SWE1, stronger effect = lower value",0.983
same,normalized growth,"locus YJR043C, strain POL32, stronger effect = lower value",1
same,normalized growth,[74],0.99
same,normalized growth,"locus YKL190W, strain CNB1, stronger effect = lower value",1.01
same,normalized growth,"locus YLR039C, strain RIC1, stronger effect = lower value",1
same,normalized growth,"locus YLR058C, strain SHM2 (second series), stronger effect = lower value",0.998
same,normalized growth,"locus YLR085C, strain ARP6, stronger effect = lower value",0.89
same,normalized growth,"locus YLR262C, strain YPT6, stronger effect = lower value",0.976
same,normalized growth,"locus YML094W, strain GIM5, stronger effect = lower value",1.02
same,normalized growth,"locus YMR219W, strain ESC1, stronger effect = lower value",0.996
same,normalized growth,[75],1.01
same,normalized growth,[76],1.03
same,normalized growth,[77],0.947
same,normalized growth,"locus YNL298W, strain CLA4 (second series), stronger effect = lower value",1.02
same,normalized growth,[78],1.01
same,normalized growth,"locus YNR030W, strain Alg12, stronger effect = lower value",1.02
same,normalized growth,[79],0.996
same,normalized growth,"locus YPL241C, strain CIN2, stronger effect = lower value",1.09
same,normalized growth,"locus YPR135W, strain CTF4, stronger effect = lower value",0.988
c1ccc(C2CN3CCSC3=N2)cc1 (configuration not stated),normalized growth,"locus YAL040C, strain CLN3, stronger effect = lower value",0.985 and 1
same,normalized growth,"locus YCL061C, strain MRC1 (second series), stronger effect = lower value",0.997 and 1.02
same,normalized growth,"locus YDR363W, strain ESC2, stronger effect = lower value",1.02 and 1.04
same,normalized growth,"locus YER002W, strain NOP16, stronger effect = lower value",0.991 and 1.03
same,normalized growth,[72],1
same,normalized growth,[73],1.04
same,normalized growth,[74],1.04 and 1.01
same,normalized growth,[75],1.01
same,normalized growth,[76],1.02 and 1
same,normalized growth,[77],1.02
same,normalized growth,"locus YNL175C, strain NOP13, stronger effect = lower value",0.984 and 1
same,normalized growth,"locus YNL197C, strain WHI3, stronger effect = lower value",0.977 and 1.01
same,normalized growth,"locus YNL224C, strain SQS1, stronger effect = lower value",0.999 and 1.01
same,normalized growth,[78],1.02
same,normalized growth,"locus YOR083W, strain WHI5 (second series), stronger effect = lower value",0.983 and 1.03
same,normalized growth,[79],1.05
